Source: PubChem BioAssay (several laboratories)
FBA Mtb inh: inhibitors of M. tuberculosis fructose-bisphosphate aldolase; P9WQA3; purified M. tuberculosis FBA, fluorescence read-out; inhibition, % at 1 µM; actives 2.3% (n = 360,000); in the data active = inhibition above about 27%;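 note: 0% = vehicle and 100% = reference inhibitor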
Target sequence (P9WQA3 whole entry, looked up): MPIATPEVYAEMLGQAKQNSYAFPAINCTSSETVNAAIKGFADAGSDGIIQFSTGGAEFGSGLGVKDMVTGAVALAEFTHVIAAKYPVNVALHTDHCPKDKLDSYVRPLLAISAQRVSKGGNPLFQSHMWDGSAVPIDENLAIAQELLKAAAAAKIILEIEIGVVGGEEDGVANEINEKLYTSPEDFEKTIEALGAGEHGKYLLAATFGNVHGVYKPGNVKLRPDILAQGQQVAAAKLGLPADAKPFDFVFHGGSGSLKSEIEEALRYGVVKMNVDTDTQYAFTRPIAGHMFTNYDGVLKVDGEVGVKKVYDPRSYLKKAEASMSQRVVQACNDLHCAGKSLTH
Rv3671c inh: inhibits the M. tuberculosis serine protease Rv3671c; P9WHR9; inhibition, % at 5.96 µM; actives 0.048% (n = 320,000); AID 2606; in the data active = inhibition above about 38%;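 note: extracellular domain of Rv3671c used as enzyme; 0% = enzyme with DMSO and 100% = no enzyme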
FadD28 binding: inhibitors of Mycobacterium tuberculosis FadD28 bisubstrate binding | actives 0.22% (n = 360,000) | inhibition, % at 12.5 µM | AID 588549 | FadD28 bisubstrate probe binding, fluorescence polarization; in the data active = inhibition above about 8.5%, passing the limit was not always enough; inconclusive = no clear call, values can overlap the other calls
Mtb betalactam: beta-lactam sensitization of Mtb H37Rv | inhibition, % at 25 µM | AID 434955 | M. tuberculosis H37Rv growth with meropenem, percent inhibition | actives 0.27% (n = 330,000); call rule not given here;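 note: growth measured after seven days incubation then overnight dye step; 0% = bacteria only wells and 100% = bacteria with antibiotic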
GDH-TPI inh: inhibits GDH-TPI coupling enzymes, artifact for Mtb FBA screen; GDH-TPI coupled enzyme counterscreen, NADH absorbance; inhibition, % at 4.8 µM; actives 1.2% (n = 360,000); AID 588335; in the data active = inhibition above about 30%;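 note: 0% = DMSO wells and 100% = wells lacking the enzyme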
Mtb UGM inh: blocks M. tuberculosis UGM enzyme; P9WIQ1; purified UGM, fluorescence polarization probe displacement; inhibition, % at 10 µM; actives 0.06% (n = 320,000); in the data active = inhibition above about 10%, passing the limit was not always enough; inconclusive = no clear call, values can overlap the other calls
* marks the source's active call; other numbers are inactive results; ? = inconclusive; · = no result shown; + = active, no number. Sampled rows, rich in hits. Any-hit rate of the full collection: about 3.7%.

SMILES	FBA Mtb inh	Rv3671c inh	FadD28 binding	Mtb betalactam	GDH-TPI inh	Mtb UGM inh
Cc1nc(C)c(C(=O)N/N=C/c2cc(Br)ccc2O)s1	17	7	-4	0	0	3
Cc1nn(C(=O)c2cc3sccc3[nH]2)c(C)c1C	-1	-7	-2	2	35*	0
Cn1c(O)c(/C=N/c2ncccn2)c(=O)n(C)c1=O	4	-7	-1	·	32*	-1
COc1ccc2ccccc2c1/C=N/NC(=S)Nc1cc(S(=O)(=O)N2CCOCC2)ccc1N1CCOCC1	1	-14	0	-2	5	0
NC(=O)Cn1c(O)c(N=NC(=O)CNC(=O)/C=C/c2ccccc2)c2ccccc21	2	6	-1	0	37*	3
CCOC(=O)/C(C#N)=N/Nc1ccc(S(=O)(=O)Nc2cc(OC)nc(OC)n2)cc1	-8	-7	-2	0	38*	3
Cc1ccccc1-n1c2nc(=O)n(C)c(=O)c-2cc2ccccc21	131*	6	-3	-11	21	-1
CC1(C(=O)NS(=O)(=O)c2ccc(Cl)cc2)CCN1C(=O)c1cccc(F)c1 (configuration not stated)	0	·	-2	·	1	·
COc1ccc(/C=C/C(=O)NC(=S)NNC(=O)Cc2cccs2)cc1OC	6	-6	1	1	38*	1
CN1CCSc2ccc(C(=O)NCc3ccccc3F)cc21	137*	3	-2	-5	4	-4
O=C(N/N=C/C(Br)=C\c1ccccc1)c1cccs1	0	-6	0	60	31*	5
COc1cc(C=CC(=O)N2CCN(CC(=O)N3CCCC3)CC2)cc(OC)c1OC	9	·	-1	·	10	·
CC(/C=C1\SC(=S)N(NC(=O)c2cccc(O)c2)C1=O)=C\c1ccccc1	-4	-42	-5	58	10	-3
CSc1ncnc2c1ncn2CCCNc1ccc(C)c(C)c1	3	·	0	·	-4	·
Cc1c(OCc2nn[nH]n2)ccc2c3c(c(=O)oc12)CCCC3	124*	2	-3	5	7	5
Cn1c2ccccc2c(=O)c2ccc(F)cc21	191*	-7	-2	-1	2	-1
CCCCn1c(/N=C/c2ccc(N(C)C)cc2)nc2ccccc21	-4	0	-1	-5	52*	-1
CCOC(=O)C1(C)CCCN(C(=O)c2ccccc2C(F)(F)F)C1 (configuration not stated)	-1	·	-1	·	7	·
Cc1cc(-n2c(=O)c(C#N)cc3c(=O)n4cccc(C)c4nc32)no1	+	-3	-1	-9	-7	0
Cc1ccc(NC(=C(C#N)C#N)c2ccccc2)cc1	2	·	-3	·	19	·
COc1ccc(/C=N/N=C2/NC(=O)C(CC(=O)O)S2)cc1OCc1ccc(Cl)cc1Cl (configuration not stated)	-10	-7	-5	2	35*	2
N#Cc1c(OCC(=O)c2ccccc2)nc2c(c1-c1ccco1)CCc1ccccc1-2	12	-9	-4	-4	3	0
N=c1c(C(=O)NC2CCCCC2)cc2c(=O)n3ccccc3nc2n1CC1CCCO1 (configuration not stated)	+	2	0	-5	6	2
Cc1cc(C=C(C#N)C#N)c(C)n1-c1ccccc1	-2	-3	-3	1	0	2
C=CCn1c(SCC(=O)c2ccc(NS(=O)(=O)c3ccccc3)cc2)nnc1-c1cccs1	3	-13	-5	-1	35*	1
SMILES	FBA Mtb inh	Rv3671c inh	FadD28 binding	Mtb betalactam	GDH-TPI inh	Mtb UGM inh
O=C(Nc1ccncc1)C1CC(=O)N(Cc2ccccc2)C1 (configuration not stated)	-1	·	-1	·	6	·
CCCCN(Cc1cc2cc(OC)ccc2[nH]c1=O)S(=O)(=O)c1ccc(C)cc1	6	3	-5	?	16	-2
CCN(CC(=O)Nc1ccccc1OC)C(=O)COc1ccc(C#N)cc1	3	·	-2	·	2	·
CC(/C=N/NC(=O)c1ccncc1)=C\c1ccccc1	-2	0	-2	99	45*	-1
Cc1ccc(-c2cc3nc(C)cc(N4CCN(C(=O)c5ccoc5)CC4)n3n2)cc1	4	·	0	·	14	·
COP(=O)(OC)c1nc(-c2ccc([N+](=O)[O-])cc2)oc1N1CCCCC1	-3	1	-2	-2	8	1
COc1ccc(/C=N/NC(=O)c2ccccc2O)cc1CN1CCOCC1	5	9	-1	6	40*	1
COc1ccc(/C=N\NC(=S)SCN2C(=O)C3CCC(C)(C2=O)C3(C)C)cc1 (configuration not stated)	0	1	-1	-11	46*	1
